Experimental findings from PubChem BioAssay AID540277 (National Center for Advancing Translational Sciences (NCATS), 2011) are described below.

Hit rate of the full screen: of about 320,000 compounds, about 55 (0.02%) were called active. Another 3% or so got no clear call; they are omitted. Rule as the data show it: active = potentiation above about 80%; inconclusive = between about 30% and that limit; inactive = weaker than that. For the sample, actives were picked, then their nearest neighbours and some compounds at random.

Transient receptor potential cation channel subfamily V member 1 (Homo sapiens), sequence (Q8NER1 whole entry, looked up): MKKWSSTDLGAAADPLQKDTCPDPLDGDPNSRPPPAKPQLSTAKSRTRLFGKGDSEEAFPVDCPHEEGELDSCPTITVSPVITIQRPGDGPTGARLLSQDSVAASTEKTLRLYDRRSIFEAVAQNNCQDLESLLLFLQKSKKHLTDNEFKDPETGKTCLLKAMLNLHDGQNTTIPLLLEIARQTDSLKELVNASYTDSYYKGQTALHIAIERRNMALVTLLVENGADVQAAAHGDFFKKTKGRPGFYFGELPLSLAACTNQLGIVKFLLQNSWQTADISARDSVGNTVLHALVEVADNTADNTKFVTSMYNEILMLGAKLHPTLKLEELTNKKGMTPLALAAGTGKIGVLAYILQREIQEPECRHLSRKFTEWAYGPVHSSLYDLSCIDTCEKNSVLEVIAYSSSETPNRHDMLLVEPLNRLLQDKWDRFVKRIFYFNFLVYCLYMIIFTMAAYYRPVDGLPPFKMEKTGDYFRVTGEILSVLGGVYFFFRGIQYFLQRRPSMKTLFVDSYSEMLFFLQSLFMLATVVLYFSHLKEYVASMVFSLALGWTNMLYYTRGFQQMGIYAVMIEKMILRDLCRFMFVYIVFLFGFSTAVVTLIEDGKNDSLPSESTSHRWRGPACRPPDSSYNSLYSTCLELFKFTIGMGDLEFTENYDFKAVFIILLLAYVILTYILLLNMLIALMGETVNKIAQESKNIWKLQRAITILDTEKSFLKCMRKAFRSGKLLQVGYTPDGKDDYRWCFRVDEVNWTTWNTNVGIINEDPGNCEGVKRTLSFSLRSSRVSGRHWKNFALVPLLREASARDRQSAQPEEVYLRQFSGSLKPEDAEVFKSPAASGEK

This assay concerns the target Transient receptor potential cation channel subfamily V member 1 (Homo sapiens) (UniProt Q8NER1). In words: HTS Assay for Compounds that Act as Potentiators of the Vanilloid Receptor 1. Also: 0% is about no effect. The conditions noted are these: TRPV1-expressing cells, Fluo-8 calcium influx, capsaicin EC20 potentiation; at 8.33 µM; stronger effect = higher value. An excerpt: The transient receptor potential ion channel, family V, number 1, (TRPV1) is one of the most important molecular transducers of painful stimuli and a potential target for analgesic drug development. Although recent clinical trials with orthosteric antagonists have not produced a successful drug because of a hyperthermia side effect and their tendency to block thermal noxious pain, this ion channel is undeniably well placed in the pain pathway, and the idea of blocking pain signals before they enter the CNS is an excellent concept and of proven efficacy when TRPV1 agonists are used. We propose a new approach involving allosteric modulation to impose an activity-dependent constraint within the context of inflammation and tissue damage that would alter the responsiveness of the channel in a way that an orthosteric vanilloid antagonist cannot achieve. We believe that the allosteric modulator approach has not been explored for this target. The main goal of this proposal is to identify additional, new, potent allosteric modulators of TRPV1 that can be used to investigate TRPV1 function. Our recent report provides evidence of proof of concept, but the compounds are just at the edge of utility in terms of potency. […] The question of whether they can be used as analgesic agents is complex, but if suitable compounds are identified then testing for analgesic properties will be conducted. NIH Chemical Genomics Center [NCGC] NIH Molecular Libraries Probe Centers Network [MLPCN] MLPCN Grant: MH089480-1A1 Assay Submitter (PI): Michael Iadarola, National Institute of Dental and Cranofacial Research
Upon TRPV1 activation in TRPV1 cells, the channel opens and extracellular cations flow through the channel into the cytosol. A calcium binding dye (Fluo-8) becomes fluorescent when bound to calcium. This dye is pre-loaded into cells and is used as a marker for calcium influx. The amount of accumulated calcium is precisely quantified using the FDSS kinetic reader and the calcium dye. For the HTS assay, freshly prepared cells are plated at a density of 2000/well in 3 ul medium in 1536-well plates and cultured overnight at 35.5C. Cells will be loaded with 1 ul of the homogeneous calcium dye (ABD Bioquest) at room temperature for 40 to 90 minutes. Plates will be loaded into the FDSS kinetic reader and a 1 sec / cycle for 10 second baseline signal will be measured. Compound library will then be added with a pintool at 23 nl and measured kinetically for 3 minutes. This portion of the read is considered the agonist portion of the screen. Following the 3 minutes of incubation, an on board pipettor will deliver 1 ul of capsaicin for a final concentration equal to the EC20. Signal will be measured kinetically for an additional 2 minutes. This portion of the read is considered the allosteric enhancer portion of the screen. The FDSS reader has a standard filter set capable of measuring calcium bound Fluo-8 (ex=480 and em=520 nm).
Consider `CC(=O)Nc1ccc(Nc2cc(C)nc(Nc3ccc(NC(C)=O)cc3)n2)cc1`, for which the potentiation was 13.9% (inactive). `CN(CC(=O)NC1CCN(Cc2ccccc2)CC1)S(=O)(=O)c1ccc(Cl)s1`: the potentiation is 6.87% (inactive). As to `O=S(=O)(c1cccs1)N1CCN(CCOc2ccccc2)CC1`, the potentiation was -11.9% (inactive).

For `O=C(OCC(=O)N1CCc2ccccc21)c1ccc([N+](=O)[O-])cc1`, the potentiation was -20.6% (inactive).

For `CCC(C(=O)N1CCN(S(=O)(=O)c2sc(C(=O)O)c(C)c2C(=O)O)CC1)c1ccccc1` (stereo not drawn), the potentiation was -6.07% (inactive). Turning to `CC(C)C(C)NC(=O)COc1ncnc2ccccc12` (stereo not drawn), the potentiation was 5.13% (inactive). As to `O=C(CSc1nnc(Nc2ccccc2F)s1)NC1CCCC1`, the potentiation was -7.27% (inactive). With `Cc1cc(NC(=O)COc2ccccc2C#N)no1`, the potentiation was 13.6% (inactive). Turning to `CC(=O)N(CC1CCCO1)C1(C(=O)NC2CCCC2)CCCCC1` (stereo not drawn), the potentiation was -6.84% (inactive). As for `Cc1ccc(NC(=S)N(Cc2ccco2)C(C)c2cccs2)cc1` (stereo not drawn), the figure is 141% (active).

As to `c1ccc2cc(CCCc3cc4ccccc4cn3)ncc2c1`, the potentiation is -8.54% (inactive). With `O=C(O)CSc1ccc(S(=O)(=O)N2CCCC2)cn1`, the potentiation was 5.08% (inactive). `O=C(Nc1ccc2c(c1)OCO2)C1CC1(Cl)Cl` (stereo not drawn): the potentiation is -2.21% (inactive). On to `CC1CCN(C(=O)COC(=O)c2cc(=O)[nH]c3ccccc23)CC1`, for which the potentiation was -1.92% (inactive).

For `COc1ccccc1C(=O)Nc1ccc(C)c(S(=O)(=O)N2CCCCC2)c1`, the potentiation was -33.7% (inactive). As for `O=C(c1ccc(=O)[nH]c1)N(Cc1ccco1)C1(C(=O)NC2CCCCC2)CCCCC1`, the figure is 6.34% (inactive). Regarding `CCN(c1ccccc1)S(=O)(=O)c1ccc(OCC(=O)N2CCCC2)cc1`, the potentiation is -12.3% (inactive).

`CC(C)c1ccc(/C=C/C(=O)NCCCN2CCOCC2)cc1`: the potentiation is -19.8% (inactive). On to `O=C(COC(=O)c1c(Cl)cccc1Cl)Nc1cccc(S(=O)(=O)NC2=NCCCCC2)c1`, for which the potentiation was 4.82% (inactive). Consider `Cc1ccc(OCC(=O)N2CCN(S(=O)(=O)c3ccc(Cl)s3)CC2)cc1C`, for which the potentiation was -16.7% (inactive).

With `CC(C)n1ncc2c(C(=O)Nc3ccc(CC#N)cc3)cc(C3CC3)nc21`, the potentiation is -24.2% (inactive).

As for `O=C(COC(=O)CNC(=O)C1CCCCC1)Nc1cccc(F)c1`, the potentiation was -7.91% (inactive). For the molecule `CCCc1ccc(C(=O)COC(=O)CN2C(=O)NC3(CCCCC3C)C2=O)cc1` (stereo not drawn), the potentiation is -5.74% (inactive). Take `COC(=O)C(C)NC(=O)COc1ccc2ccccc2c1` (stereo not drawn): the potentiation is 3.51% (inactive). As for `CN1CCN(C2=NCCO2)CC1`, the figure is -4.44% (inactive); as for `O=S(=O)(NCc1ccccc1Br)c1ccccc1Br`, 5.51% (inactive).

Regarding `Cc1noc(C)c1COc1ccc(C(=O)NCCOc2ccccc2)cc1`, the potentiation was -13.4% (inactive). Regarding `O=C(COC(=O)c1ccccc1Cl)NC1CCCCCCC1`, the potentiation is -4.06% (inactive).

As for `CCN(c1ccccc1)S(=O)(=O)c1cccc(C(=O)NCc2ccccc2CN2CCOCC2)c1`, the potentiation was -5.32% (inactive). On to `COc1ccc(C)cc1NC(=O)CN1c2cccc3cccc(c23)S1(=O)=O`, for which the potentiation was -17.5% (inactive). For the molecule `CN(C)S(=O)(=O)c1ccc(C(=O)NCC2(N3CCOCC3)CCCCC2)cc1`, the potentiation is -44.6% (inactive). As for `CN(C)C(CNC(=O)c1ccc(OCc2cn3ccccc3n2)cc1)c1ccco1` (stereo not drawn), the figure is -3.83% (inactive); as for `O=C(CSc1nc2[nH]c(=O)[nH]c(=O)c2s1)Nc1cccc(F)c1`, 19.7% (inactive). Consider `CCOc1cccc2cc(C(=O)OCC(=O)Nc3c(C)cccc3CC)c(=O)oc12`, for which the potentiation was -5.16% (inactive). With `Cn1c(N)c(C(=O)COC(=O)/C=C/c2cccc(C(F)(F)F)c2)c(=O)n(C)c1=O` the figure was -32.4% (inactive). With `CCN(CC(=O)Nc1c(F)cccc1F)C(=O)c1ccc(-c2ccc(C(C)=O)cc2)o1`, the potentiation is -3.51% (inactive). For the molecule `CCN1C(=O)C(=O)N(CC(=O)Nc2cc(C)ccc2C)C1=O`, the potentiation was 4.41% (inactive).

`CC1(C)O[C@@H]2[C@H](O1)[C@@H](COS(=O)(=O)O)O[C@H]2n1cnc2c(=O)[nH]cnc21`: the potentiation was 8.79% (inactive). In the case of `COc1ccccc1C(=O)Nc1ccc(OCC(=O)N2CCCCC2)cc1`, the potentiation is -9.6% (inactive). With `Cc1cccc(Nc2nnc(SCC(=O)c3c(N)n(C4CC4)c(=O)[nH]c3=O)s2)c1C` the figure was 22.3% (inactive). As for `CSCCC(NC(=O)c1ccccc1)C(=O)N1CCN(Cc2ccc(Cl)cc2)CC1` (stereo not drawn), the figure is 10.6% (inactive); as for `COc1ccc(C(=O)N2CCN(c3ccc(C(C)=O)cc3F)CC2)cc1S(=O)(=O)NC1CC1`, -8.79% (inactive). With `O=C(CCNC(=O)c1ccc(Cl)cc1)NC1CCCc2ccccc21` (stereo not drawn) the figure was 27% (inactive); with `COc1cc(OC)c(C(=S)N2CCCC2)cc1OC`, -20.3% (inactive). As for `O=S(=O)(Nc1cc(Cl)ccc1N1CCOCC1)c1ccccc1Cl`, the potentiation is 28.9% (inactive). In the case of `Cc1ccc(-c2ccc(/C=C(\C#N)C(N)=S)o2)c([N+](=O)[O-])c1`, the potentiation was -9.36% (inactive). `O=C(OCC(=O)N1CCOCC1)c1ccc2ccccc2c1`: the potentiation is 17.8% (inactive). Consider `Cc1ccc2ccc3c(c2n1)NS(=O)(=O)c1ccccc1-3`, for which the potentiation was 18.5% (inactive).

Regarding `Cc1ccc(NC(=O)C(c2ccccc2)N2CCN(C(=O)c3ccco3)CC2)cc1` (stereo not drawn), the potentiation was 4.79% (inactive).

Regarding `COc1ccc2c(C)cc(SCC(=O)NCC3CCCO3)nc2c1` (stereo not drawn), the potentiation was -8.57% (inactive). Consider `Cc1cc(C(=O)COc2ccccc2Cl)c(C)n1C1CC1`, for which the potentiation was -5.33% (inactive). With `Cc1cccc(OCCC(=O)OCc2csc(CC(=O)Nc3ccccc3C)n2)c1` the figure was -3.33% (inactive).

On to `Cc1c(C(=O)NNC(=O)c2ccncc2)oc2ccccc12`, for which the potentiation is -17.2% (inactive). Turning to `COc1ccccc1CNC(=O)COC(=O)c1sc(C)nc1C`, the potentiation is 1.52% (inactive). In the case of `O=C(NCCc1ccc(F)cc1)c1ccc2nccnc2c1`, the potentiation was -3.52% (inactive). In the case of `NS(=O)(=O)c1ccc(CNC(=O)c2cccc(S(=O)(=O)N3CCc4ccccc43)c2)cc1`, the potentiation was 23.8% (inactive).

Consider `Oc1ccc(Cl)cc1C1C=C(c2ccc3c(c2)OCO3)NC(c2ccc(F)c(Br)c2)N1` (stereo not drawn), for which the potentiation was 3.03% (inactive). As for `COc1ccc(OC)c(/C=C/C(=O)c2ccc3c(c2)OCO3)c1`, the potentiation was -3.4% (inactive).
